# PubChem BioAssay (NCATS)
# Values joined by “and” are separate entries in the source; they are usually repeats but may differ in a detail not shown here. Equal entries are not always repeated. Records with an inconclusive call do not appear. A call without a number means that no potency is given here. Unmarked numbers belong to inactive results. Active and inactive are the calls of the source. Calls follow the shape of the dose curve; as a rule, active = well fitted curve in the direction sought with a large enough effect; inconclusive = small, poorly fitted or top-dose-only effect, or another doubt; inactive = no such curve, though single readings can be large; an effect the other way counts as inactive or inconclusive.
# Legend:
# [1] = biological target: Cytochrome P450 3A7 (Homo sapiens) (UniProt P24462); test: Cytochrome P450 family 3 subfamily A member 7 (CYP3A7) small molecule antagonists: luciferase biochemical qHTS assay (AID 1963596); also: nearly all actives have a fitted effect of over 40% in size
# Procedure, shortened: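 Luminescence from luciferin released by CYP3A7 from a proluciferin substrate, read 20 min after detection reagent. Compound and enzyme-substrate mix sat 10 min before NADPH regeneration solution; reaction ran 1 h at room temperature.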
# [2] = Viability qHTS for spleen associated tyrosine kinase inhibitor (SYKi) naive MV4-11 cells (AID 1963823); also: nearly all actives have a fitted effect of over 40% in size; also: potency is read from the fitted curve at half-maximal effect
# Procedure, shortened: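 CellTiter-Glo luminescence, 10 min room-temperature incubation, gave viability. Cells: naive MV4-11 (500/well), treated 72 hr at 37 C, 5% CO2.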
# [3] = Viability qHTS for spleen associated tyrosine kinase inhibitor (SYKi) drug resistant MV4-11 cells (AID 1963824); also: nearly all actives have a fitted effect of over 35% in size; also: potency is read from the fitted curve at half-maximal effect
# Procedure, shortened: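 SYK inhibitor-resistant MV4-11 AML cells, 500 per well, added to predispensed compounds and incubated 72 hr at 37 C, 5% CO2. Viability measured by CellTiter-Glo luminescence after 10 min at room temperature.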
# [4] = Quantitative highthroughput screen to assess conditional lethalithy of NOMO1 cells grown in RPMI1640 with untreated serum (RPMI+s) (AID 1963876); also: nearly all actives have a fitted effect of over 35% in size
# Procedure, shortened: (§1)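 Each medium arm—HPLM with 10% dialyzed FBS, or RPMI1640 with 5 mM glucose and 10% untreated or dialyzed FBS—was screened against an 11-point, 3-fold compound titration for 48 h at 37 °C, with CellTiter-Glo luminescence as endpoint.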
# [5] = Quantitative highthroughput screen to assess conditional lethalithy of NOMO1 cells grown in RPMI1640 with dialyzed fetal bovine serum (RPMI+ds) (AID 1963877); also: series mostly up to about 46 µM; nearly all actives have a fitted effect of over 30% in size
# Procedure, shortened: as §1
# [6] = Quantitative highthroughput screen to assess conditional lethalithy of P12 Ichikawa cells grown in Human Plasma-Like Medium with dialyzed fetal bovine serum (HPLM+ds) (AID 1963879); conditions: Potency: viability; also: series mostly up to about 46 µM; nearly all actives have a fitted effect of over 35% in size
# Procedure, shortened: as §1
# [7] = Quantitative highthroughput screen to assess conditional lethalithy of P12 Ichikawa cells grown in RPMI1640 with untreated serum (RPMI+s) (AID 1963881); conditions: Potency: viability; also: series mostly up to about 46 µM; nearly all actives have a fitted effect of over 35% in size
# Procedure, shortened: as §1
# [8] = Cellular viability qHTS for adrenocortical cancer (ACC) cell line SW-13 (AID 1963989); conditions: SW-13 ACC cells viability, CellTiter-Glo, 48 h; activity (max response): stronger effect = lower value;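 also: cells grown in serum-free medium with ITS supplement; nearly all actives have a fitted effect of over 65% in size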
# Procedure, shortened: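 Here, serum-free SW-13 cultures were dosed up to 46 uM. Following 48 h, ATP-dependent luminescence (CellTiter-Glo) reported viable cells, and logistic modeling produced IC50 values.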
# [9] = Cellular viability qHTS for adrenocortical cancer (ACC) cell line NCI-H295R (AID 1963990); also: nearly all actives have a fitted effect of over 60% in size
# Procedure, shortened: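 Viability of NCI-H295R after 48 h of treatment (final up to 46 uM) measured through cellular ATP luminescence.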
# [10] = Quantitative highthroughput screen to assess conditional lethalithy of NOMO1 cells grown in Human Plasma-Like Medium with dialyzed fetal bovine serum (HPLM+ds) (AID 1963878); also: nearly all actives have a fitted effect of over 35% in size
# Procedure, shortened: as §1
# [11] = Quantitative highthroughput screen to assess conditional lethalithy of SEM cells grown in RPMI1640 with unreated serum (RPMI+s) (AID 1963883); also: nearly all actives have a fitted effect of over 35% in size
# Procedure, shortened: as §1
# [12] = Quantitative highthroughput screen to assess conditional lethalithy of SEM cells grown in RPMI1640 with dialyzed fetal bovine serum (RPMI+ds) (AID 1963884)
# Procedure, shortened: as §1
# [13] = Quantitative highthroughput screen to assess conditional lethalithy of SEM cells grown in Human Plasma-Like Medium with dialyzed fetal bovine serum (HPLM+ds) (AID 1963882)
# Procedure, shortened: as §1
# [14] = Quantitative highthroughput screen to assess conditional lethalithy of P12 Ichikawa cells grown in RPMI1640 with dialyzed fetal bovine serum (RPMI+ds) (AID 1963880); conditions: Potency: P12-Ichikawa viability; also: nearly all actives have a fitted effect of over 35% in size
# Procedure, shortened: as §1
# Sequence of Cytochrome P450 3A7 (Homo sapiens) (P24462 whole entry, looked up): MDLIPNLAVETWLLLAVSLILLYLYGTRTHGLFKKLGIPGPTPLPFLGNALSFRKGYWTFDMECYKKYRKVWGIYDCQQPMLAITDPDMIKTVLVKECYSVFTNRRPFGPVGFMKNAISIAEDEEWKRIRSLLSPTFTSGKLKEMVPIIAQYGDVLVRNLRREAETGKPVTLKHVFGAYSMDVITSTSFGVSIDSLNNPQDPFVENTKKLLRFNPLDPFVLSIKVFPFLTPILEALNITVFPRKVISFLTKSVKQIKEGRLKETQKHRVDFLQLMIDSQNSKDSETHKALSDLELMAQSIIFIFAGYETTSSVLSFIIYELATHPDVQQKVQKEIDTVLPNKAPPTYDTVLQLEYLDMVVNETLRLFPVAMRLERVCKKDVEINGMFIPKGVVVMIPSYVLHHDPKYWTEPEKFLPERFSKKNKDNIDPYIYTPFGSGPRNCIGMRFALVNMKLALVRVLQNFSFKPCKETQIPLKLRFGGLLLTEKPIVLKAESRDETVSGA
smiles,measurement,setting,value
COC(=O)c1ccccc1C(=O)OC,Potency,[1],inactive
O=C(N1CCOCC1)N1CCN(c2ccc(Cl)cc2)CC1,Potency,[1],inactive
CCCCCn1cc(C(=O)c2cccc3ccccc23)c2ccccc21,Potency,[1],inactive
CN=C(NS(=O)(=O)c1ccc(Cl)cc1)N1C[C@H](c2ccccc2)C(c2ccc(Cl)cc2)=N1,Potency,[1],inactive
same,Potency,[2],20.6 µM (active)
same,Potency,[3],20.6 µM (active)
COc1cc(N2CCN(C)CC2)ccc1N,Potency,[1],inactive
Cc1sc2c(c1C)C(c1ccc(Cl)cc1)=NC(CC(=O)Nc1ccc(O)cc1)c1nnc(C)n1-2 (stereo not drawn),Potency,[1],inactive
same,Potency,[2],0.148 µM (active)
same,Potency,[3],0.105 µM (active)
COc1ccsc1CNCC[C@@]1(c2ccccn2)CCOC2(CCCC2)C1,Potency,[1],inactive
same,Potency,[2],inactive
same,Potency,[3],inactive
CNC(C)[C@@H](O)c1ccc(O)cc1 (stereo partly drawn),Potency,[1],inactive
CCCCNCC(O)c1ccc(O)cc1 (stereo not drawn),Potency,[1],inactive
NCCS[As](SCCN)c1ccc(Nc2nc(N)nc(N)n2)cc1,Potency,[1],inactive
CCCCCCCCOC(=O)c1ccccc1C(=O)OCCCCCCCC,Potency,[1],inactive
CC(Cc1ccccc1)NC=O (stereo not drawn),Potency,[1],inactive
Cc1cn(C[C@H](N)C(=O)O)c(=O)n(Cc2cc(-c3ccccc3)sc2C(=O)O)c1=O,Potency,[1],inactive
same,Potency,[2],inactive
same,Potency,[3],inactive
CN1CCN(C(=O)O[C@H]2c3nccnc3C(=O)N2c2ccc(Cl)cn2)CC1,Potency,[1],inactive
same,Potency,[2],inactive
same,Potency,[3],inactive
same,Potency,[4],inactive
same,Potency,[5],inactive
same,Potency,[6],inactive
same,Potency,[7],inactive
same,activity (max response),[8],9.33%
same,Potency,[9],inactive
C=CCC1(CC(C)C)C(=O)NC(=O)NC1=O,Potency,[1],inactive
CNC(=O)NC(O)C(Cl)(Cl)Cl (stereo not drawn),Potency,[1],inactive
same,Potency,[2],inactive
same,Potency,[3],inactive
CC(N)Cc1c[nH]c2ccccc12 (stereo not drawn),Potency,[1],inactive
same,Potency,[2],inactive
same,Potency,[3],inactive
C=CCN1CCC23c4c5ccc(O)c4O[C@H]2C(=O)CC[C@@]3(O)C1C5 (stereo partly drawn),Potency,[1],inactive
CN1C2CCC1CC(OC(=O)N1Cc3ccccc3NC1=O)C2 (stereo not drawn),Potency,[1],inactive
same,Potency,[2],inactive
same,Potency,[3],inactive
CN(C)CCc1c[nH]c2ccc(CN3CCN(C)S3(=O)=O)cc12,Potency,[1],inactive
CC(C)(N)Cc1ccccc1,Potency,[1],inactive
CC(=O)OC1C[C@H](O[C@@H]2C(O)C[C@H](O[C@@H]3C(O)C[C@@H](OC4CC[C@]5(C)C(CCC6C5CC(O)[C@@]5(C)C(C7=CC(=O)OC7)CC[C@@]65O)C4)OC3C)OC2C)O[C@H](C)[C@H]1O[C@H]1OC(CO)C(O)C(O)C1O (stereo partly drawn),Potency,[1],inactive
CC(=O)NCCCOc1ccc(C(=O)N2CCC(N3C(=O)CCc4ccccc43)CC2)cc1,Potency,[1],inactive
Cc1ccccc1CN1CCC(N2CCC(n3c(=O)[nH]c4ccccc43)CC2)CC1,Potency,[1],inactive
O=C(N[C@@H]1N=C(c2ccccc2F)c2cccc3c2N(CC3)C1=O)c1cc2ccccc2[nH]1,Potency,[1],inactive
CCOC(=O)c1ccccc1C(=O)OCC,Potency,[1],inactive
c1ccc([C@@H]2C[C@H]2NC2CCNCC2)cc1,Potency,[1],inactive
same,Potency,[2],inactive
CCN1CCN(C(c2ccc(Cl)cc2)c2ccc(Cl)cc2)CC1,Potency,[1],inactive
O=C(CC1NCCC[C@H]1O)Cn1cnc2cc(Br)c(Cl)cc2c1=O (stereo partly drawn),Potency,[1],inactive
O=[N+]([O-])c1c(Cl)c(Cl)cc(Cl)c1Cl,Potency,[1],inactive
CCNCC(O)c1cccc(O)c1 (stereo not drawn),Potency,[1],inactive
C[C@@H](CN1CCC(n2c(=O)[nH]c3cc(Br)ccc32)CC1)NC(=O)[C@@H]1C[C@H]1c1ccccc1,Potency,[1],inactive
O=C(N1CCCCC1Cc1ccccc1)n1cc(-c2ccc(-c3ccccc3)cc2)nn1 (stereo not drawn),Potency,[1],inactive
CN(Cc1cccc(-c2ccncc2)c1)C(=O)Oc1ccc(-c2ccc(C(N)=O)cc2)cc1,Potency,[1],inactive
C#CC(C)(O)CC (stereo not drawn),Potency,[1],inactive
c1cncc(OC[C@@H]2CCN2)c1,Potency,[1],inactive
same,Potency,[2],inactive
same,Potency,[3],inactive
N#Cc1ccc([C@H]2CCCC[C@H]2O)cc1C(F)(F)F,Potency,[1],inactive
CCCCNC(C)(C)[P+](=O)O,Potency,[1],inactive
NC1(c2ccccc2)CCCCC1,Potency,[1],inactive
CN1C(=O)CN=C(c2ccccc2)c2cc([N+](=O)[O-])ccc21,Potency,[1],inactive
same,Potency,[2],inactive
same,Potency,[3],inactive
same,activity (max response),[8],6.26%
same,Potency,[9],inactive
CN1[C@@H]2CC[C@H]1CC(OC(=O)c1cc(Cl)cc(Cl)c1)C2 (stereo partly drawn),Potency,[1],inactive
same,Potency,[2],inactive
same,Potency,[3],inactive
same,activity (max response),[8],-16.8%
COC(=O)C1=CCCN(C)C1,Potency,[1],inactive
same,Potency,[2],inactive
same,Potency,[3],inactive
same,activity (max response),[8],1.83%
same,Potency,[9],inactive
CCNc1nc(Cl)nc(NCC)n1,Potency,[1],inactive
same,Potency,[2],inactive
same,Potency,[3],inactive
same,activity (max response),[8],-2.51%
same,Potency,[9],inactive
O=C(O)C(Cl)Cl,Potency,[1],inactive
same,Potency,[2],inactive
same,Potency,[3],inactive
same,activity (max response),[8],11.1%
CC(Cc1ccccc1)N(C)Cc1ccco1 (stereo not drawn),Potency,[1],inactive
same,Potency,[2],inactive
same,Potency,[3],inactive
same,activity (max response),[8],-0.53%
same,Potency,[9],inactive
CC(=O)C1CCOC1=O (stereo not drawn),Potency,[1],inactive
same,Potency,[2],inactive
same,Potency,[3],inactive
same,activity (max response),[8],9.4%
same,Potency,[9],inactive
CCC(C(N)=O)N1CCCC1=O (stereo not drawn),Potency,[1],inactive
same,Potency,[2],inactive
same,Potency,[3],inactive
same,activity (max response),[8],-1.47%
O=c1[nH]oc2c1CCNC2,Potency,[1],inactive
same,Potency,[2],inactive
same,Potency,[3],inactive
same,activity (max response),[8],5.4%
same,Potency,[9],inactive
CC(C)N(CCNC(=O)CN1CCCC1=O)C(C)C,Potency,[1],inactive
same,Potency,[2],inactive
same,Potency,[3],inactive
same,Potency,[10],inactive
same,Potency,[6],inactive
same,Potency,[7],inactive
same,Potency,[11],inactive
same,Potency,[12],inactive
CN1C(=O)COc2c(C(=O)NC3CN4CCC3CC4)cc(Cl)cc21 (stereo not drawn),Potency,[1],inactive
same,Potency,[2],inactive
same,Potency,[3],inactive
same,Potency,[4],inactive
same,Potency,[13],inactive
same,Potency,[11],inactive
same,Potency,[12],inactive
same,activity (max response),[8],0.49% and -6.93%
same,Potency,[9],inactive
CCCC(C)(COC(N)=O)COC(=O)NC(C)C (stereo not drawn),Potency,[1],inactive
same,Potency,[2],inactive
same,Potency,[3],inactive
same,Potency,[10],inactive
same,Potency,[6],inactive
same,Potency,[14],inactive
same,Potency,[7],inactive
same,Potency,[11],inactive
same,activity (max response),[8],8.8%
same,Potency,[9],inactive
